Results as given in PubChem BioAssay AID1159580 (chemical genetic matrix, 2015).
In all, about 5,500 compounds went through this assay and about 2,000 (36%) were called active. Not shown: some 18% with an inconclusive outcome. Cut-off read from the data, not from the text of the source: active = normalized growth mostly below about 0.91 (no sharp cut-off); inconclusive = no clear call, values can overlap the other calls; inactive = mostly above about 0.92. The list shows a part of the results.

Assay: chemical genetic growth profiling, strain panel (AID 1159580);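 note: tested at 20 µM; growth read once vehicle control cultures reached saturation at 30 °C; 1 = growth at the plate median or of vehicle wells; lower values mean less growth of the strain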
Details: growth OD

Measured: normalized growth

CCC[C@H](N[C@@H](C)C(=O)N1[C@H](C(=O)O)C[C@@H]2CCCC[C@@H]21)C(=O)OCC
inactive: S. cerevisiae deletion strains, locus YJR075W, strain HOC1, stronger effect = lower value 1.02 | S. cerevisiae deletion strains, locus YKL009W, strain mrt4, stronger effect = lower value 1.02 | S. cerevisiae deletion strains, locus YKL068W, stronger effect = lower value 1.03 | S. cerevisiae deletion strains, locus YKL085W, strain MDH1 (second series), stronger effect = lower value 1.01 | S. cerevisiae deletion strains, locus YKL085W, strain MDH1, stronger effect = lower value 1.01 | S. cerevisiae deletion strains, locus YKL160W, strain elf1, stronger effect = lower value 1.02 | S. cerevisiae deletion strains, locus YKL190W, strain CNB1, stronger effect = lower value 1.02 | S. cerevisiae deletion strains, locus YKR001C, strain vps1, stronger effect = lower value 1.03 | S. cerevisiae deletion strains, locus YKR026C, strain gcn3, stronger effect = lower value 1.02 | S. cerevisiae deletion strains, locus YKR091W, strain srl3, stronger effect = lower value 1.02 | S. cerevisiae deletion strains, locus YLL001W, strain dnm1, stronger effect = lower value 1.02 | S. cerevisiae deletion strains, locus YLL026W, stronger effect = lower value 1.01 | S. cerevisiae deletion strains, locus YLL041C, strain sdh2, stronger effect = lower value 1.01 | S. cerevisiae deletion strains, locus YLR027C, strain aat2, stronger effect = lower value 1.01 | S. cerevisiae deletion strains, locus YLR039C, strain RIC1, stronger effect = lower value 1.03 | S. cerevisiae deletion strains, locus YLR058C, strain SHM2, stronger effect = lower value 1.01 | S. cerevisiae deletion strains, locus YLR102C, strain apc9, stronger effect = lower value 1.02 | S. cerevisiae deletion strains, locus YLR113W, strain HOG1, stronger effect = lower value 0.988 | S. cerevisiae deletion strains, locus YLR221C, strain rsa3, stronger effect = lower value 1.01 | S. cerevisiae deletion strains, locus YLR258W, strain gsy2, stronger effect = lower value 1.02 | S. cerevisiae deletion strains, locus YLR262C, strain YPT6 (second series), stronger effect = lower value 1.03 | S. cerevisiae deletion strains, locus YLR262C, strain YPT6, stronger effect = lower value 1.04 | S. cerevisiae deletion strains, locus YLR268W, strain sec22, stronger effect = lower value 1.02 | S. cerevisiae deletion strains, locus YLR320W, strain mms22, stronger effect = lower value 1.01 | S. cerevisiae deletion strains, locus YLR330W, strain CHS5, stronger effect = lower value 1.01 | S. cerevisiae deletion strains, locus YLR342W, strain FKS1 (second series), stronger effect = lower value 1.02 | S. cerevisiae deletion strains, locus YLR342W, strain FKS1, stronger effect = lower value 1.03 | S. cerevisiae deletion strains, locus YLR357W, strain rsc2, stronger effect = lower value 0.998 | S. cerevisiae deletion strains, locus YLR370C, strain arc18, stronger effect = lower value 1.01 | S. cerevisiae deletion strains, locus YLR371W, strain rom2, stronger effect = lower value 1.01 | S. cerevisiae deletion strains, locus YLR384C, strain iki3, stronger effect = lower value 1.01 | S. cerevisiae deletion strains, locus YLR418C, strain cdc73, stronger effect = lower value 1.01 | S. cerevisiae deletion strains, locus YML016C, strain PPZ1, stronger effect = lower value 1.01 | S. cerevisiae deletion strains, locus YML032C, strain rad52, stronger effect = lower value 1.02 | S. cerevisiae deletion strains, locus YML120C, strain ndi1, stronger effect = lower value 1.02 | S. cerevisiae deletion strains, locus YML124C, strain tub3, stronger effect = lower value 1.02 | S. cerevisiae deletion strains, locus YMR058W, strain fet3, stronger effect = lower value 1.02 | S. cerevisiae deletion strains, locus YMR078C, strain ctf18, stronger effect = lower value 1.03 | S. cerevisiae deletion strains, locus YMR125W, strain sto1, stronger effect = lower value 0.994 | S. cerevisiae deletion strains, locus YMR129W, stronger effect = lower value 1.02 | S. cerevisiae deletion strains, locus YMR205C, strain PFK2, stronger effect = lower value 1.02 | S. cerevisiae deletion strains, locus YMR223W, strain ubp8, stronger effect = lower value 1.03 | S. cerevisiae deletion strains, locus YMR231W, strain pep5, stronger effect = lower value 1.02 | S. cerevisiae deletion strains, locus YMR263W, strain SAP30, stronger effect = lower value 1.01 | S. cerevisiae deletion strains, locus YMR307W, strain GAS1, stronger effect = lower value 0.976 | S. cerevisiae deletion strains, locus YNL067W, strain RPL9B, stronger effect = lower value 1.01 | S. cerevisiae deletion strains, locus YNL071W, strain lat1, stronger effect = lower value 1.01 | S. cerevisiae deletion strains, locus YNL128W, strain TEP1, stronger effect = lower value 1.01 | S. cerevisiae deletion strains, locus YNL153C, strain GIM3, stronger effect = lower value 1 | S. cerevisiae deletion strains, locus YNL183C, strain NPR1, stronger effect = lower value 0.963 | S. cerevisiae deletion strains, locus YNL209W, strain ssb2, stronger effect = lower value 1.01 | S. cerevisiae deletion strains, locus YNL233W, strain BNI4, stronger effect = lower value 0.996 | S. cerevisiae deletion strains, locus YNL248C, strain rpa49, stronger effect = lower value 1.01 | S. cerevisiae deletion strains, locus YNL250W, strain rad50, stronger effect = lower value 1.02 | S. cerevisiae deletion strains, locus YNL271C, strain bni1, stronger effect = lower value 1.02 | S. cerevisiae deletion strains, locus YNL298W, strain CLA4, stronger effect = lower value 1.01 | S. cerevisiae deletion strains, locus YNL307C, strain MCK1, stronger effect = lower value 1.03 | S. cerevisiae deletion strains, locus YNL322C, strain KRE1 (second series), stronger effect = lower value 1.02 | S. cerevisiae deletion strains, locus YNL322C, strain KRE1, stronger effect = lower value 1.01 | S. cerevisiae deletion strains, locus YNR049C, strain mso1, stronger effect = lower value 1.02 | S. cerevisiae deletion strains, locus YNR052C, strain pop2, stronger effect = lower value 1.02 | S. cerevisiae deletion strains, locus YOL006C, strain TOP1, stronger effect = lower value 1.04 | S. cerevisiae deletion strains, locus YOL012C, strain htz1 0.981 | S. cerevisiae deletion strains, locus YOL147C, strain pex11, stronger effect = lower value 1.02 | S. cerevisiae deletion strains, locus YOR001W, strain rrp6, stronger effect = lower value 1.03 | S. cerevisiae deletion strains, locus YOR061W, strain CKA2, stronger effect = lower value 1.01 | S. cerevisiae deletion strains, locus YOR069W, strain VPS5, stronger effect = lower value 1 | S. cerevisiae deletion strains, locus YOR070C, strain gyp1, stronger effect = lower value 1.02 | S. cerevisiae deletion strains, locus YOR080W, strain dia2, stronger effect = lower value 1.03 | S. cerevisiae deletion strains, locus YOR083W, strain WHI5, stronger effect = lower value 1.02 | S. cerevisiae deletion strains, locus YOR106W, strain vam3, stronger effect = lower value 1.04 | S. cerevisiae deletion strains, locus YOR136W, strain idh2, stronger effect = lower value 1.02 | S. cerevisiae deletion strains, locus YOR144C, strain elg1, stronger effect = lower value 1.02 | S. cerevisiae deletion strains, locus YOR184W, strain ser1, stronger effect = lower value 1.03 | S. cerevisiae deletion strains, locus YOR231W, strain MKK1, stronger effect = lower value 0.999 | S. cerevisiae deletion strains, locus YOR265W, strain rbl2, stronger effect = lower value 1.01 | S. cerevisiae deletion strains, locus YOR270C, strain vph1, stronger effect = lower value 1.05 | S. cerevisiae deletion strains, locus YOR290C, strain snf2, stronger effect = lower value 1 | S. cerevisiae deletion strains, locus YOR316C, strain cot1, stronger effect = lower value 1.02 | S. cerevisiae deletion strains, locus YPL051W, strain arl3, stronger effect = lower value 1.02 | S. cerevisiae deletion strains, locus YPL055C, strain LGE1, stronger effect = lower value 1.01 | S. cerevisiae deletion strains, locus YPL078C, strain atp4, stronger effect = lower value 1.03 | S. cerevisiae deletion strains, locus YPL106C, strain sse1, stronger effect = lower value 1.02 | S. cerevisiae deletion strains, locus YPL240C, strain hsp82, stronger effect = lower value 1.02 | S. cerevisiae deletion strains, locus YPL241C, strain CIN2, stronger effect = lower value 1.03 | S. cerevisiae deletion strains, locus YPL256C, strain CLN2, stronger effect = lower value 1 | S. cerevisiae deletion strains, locus YPR119W, strain clb2, stronger effect = lower value 1.03 | S. cerevisiae deletion strains, locus YPR141C, strain kar3, stronger effect = lower value 1.02 | S. cerevisiae deletion strains, locus YPR163C, strain tif3, stronger effect = lower value 1.02 | S. cerevisiae deletion strains, locus YPR167C, strain met16, stronger effect = lower value 1.01 | S. cerevisiae deletion strains, strain wtn01, stronger effect = lower value 1.01 | S. cerevisiae strains, strain wild type, stronger effect = lower value 1.01
